5 compounds from PubChem BioAssay can be followed below.

Test [1] in a line: small molecules captured by biotinylated probe aFSTL3 – biochemical, small-molecule microarray, fluorescence 635/667, stem cell growth factor project, primary screen (AID 1064).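 Also: measures binding of the biotinylated anti-FSTL3 antibody to printed compounds.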 The following applies: higher = more signal.
Test [2] can be described thus: binders from COS7 lysate, DM2A8 probe, primary screen, torsin A project, cell lysate, small-molecule microarray, fluorescence 635/667 (AID 1065). The conditions noted are these: higher = more signal, COS7 lysate expressing mutant human TOR1A.
Test [3] in a line: small molecules captured by biotinylated probe aFGF2 – biochemical, small-molecule microarray, fluorescence 635/667, stem cell growth factor project, primary screen (AID 1067).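 Also: measures binding of biotinylated aFGF2 protein to printed compounds on slides; z-score merges feature fluorescence and signal-to-noise across triplicate slides.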 The conditions noted are these: higher = more signal.
Test [4] can be described thus: small molecules captured by biotinylated probe aFGF10 – biochemical, small-molecule microarray, fluorescence 635/667, stem cell growth factor project, primary screen (AID 1071).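 Also: score merges 667 nm spot intensity and signal to noise from triplicate slides.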 The following applies: higher = more signal.
For test [5], the target named is Neurogenic locus notch homolog protein 2 (Homo sapiens) (UniProt Q04721). Description: small molecules binding Notch2 protein – biochemical, small-molecule microarray, 635 nm fluorescence, stem cell growth factors, primary screen (AID 1073). The conditions noted are these: higher = more signal.
Neurogenic locus notch homolog protein 2 (Homo sapiens), sequence (Q04721 whole entry, looked up, canonical isoform): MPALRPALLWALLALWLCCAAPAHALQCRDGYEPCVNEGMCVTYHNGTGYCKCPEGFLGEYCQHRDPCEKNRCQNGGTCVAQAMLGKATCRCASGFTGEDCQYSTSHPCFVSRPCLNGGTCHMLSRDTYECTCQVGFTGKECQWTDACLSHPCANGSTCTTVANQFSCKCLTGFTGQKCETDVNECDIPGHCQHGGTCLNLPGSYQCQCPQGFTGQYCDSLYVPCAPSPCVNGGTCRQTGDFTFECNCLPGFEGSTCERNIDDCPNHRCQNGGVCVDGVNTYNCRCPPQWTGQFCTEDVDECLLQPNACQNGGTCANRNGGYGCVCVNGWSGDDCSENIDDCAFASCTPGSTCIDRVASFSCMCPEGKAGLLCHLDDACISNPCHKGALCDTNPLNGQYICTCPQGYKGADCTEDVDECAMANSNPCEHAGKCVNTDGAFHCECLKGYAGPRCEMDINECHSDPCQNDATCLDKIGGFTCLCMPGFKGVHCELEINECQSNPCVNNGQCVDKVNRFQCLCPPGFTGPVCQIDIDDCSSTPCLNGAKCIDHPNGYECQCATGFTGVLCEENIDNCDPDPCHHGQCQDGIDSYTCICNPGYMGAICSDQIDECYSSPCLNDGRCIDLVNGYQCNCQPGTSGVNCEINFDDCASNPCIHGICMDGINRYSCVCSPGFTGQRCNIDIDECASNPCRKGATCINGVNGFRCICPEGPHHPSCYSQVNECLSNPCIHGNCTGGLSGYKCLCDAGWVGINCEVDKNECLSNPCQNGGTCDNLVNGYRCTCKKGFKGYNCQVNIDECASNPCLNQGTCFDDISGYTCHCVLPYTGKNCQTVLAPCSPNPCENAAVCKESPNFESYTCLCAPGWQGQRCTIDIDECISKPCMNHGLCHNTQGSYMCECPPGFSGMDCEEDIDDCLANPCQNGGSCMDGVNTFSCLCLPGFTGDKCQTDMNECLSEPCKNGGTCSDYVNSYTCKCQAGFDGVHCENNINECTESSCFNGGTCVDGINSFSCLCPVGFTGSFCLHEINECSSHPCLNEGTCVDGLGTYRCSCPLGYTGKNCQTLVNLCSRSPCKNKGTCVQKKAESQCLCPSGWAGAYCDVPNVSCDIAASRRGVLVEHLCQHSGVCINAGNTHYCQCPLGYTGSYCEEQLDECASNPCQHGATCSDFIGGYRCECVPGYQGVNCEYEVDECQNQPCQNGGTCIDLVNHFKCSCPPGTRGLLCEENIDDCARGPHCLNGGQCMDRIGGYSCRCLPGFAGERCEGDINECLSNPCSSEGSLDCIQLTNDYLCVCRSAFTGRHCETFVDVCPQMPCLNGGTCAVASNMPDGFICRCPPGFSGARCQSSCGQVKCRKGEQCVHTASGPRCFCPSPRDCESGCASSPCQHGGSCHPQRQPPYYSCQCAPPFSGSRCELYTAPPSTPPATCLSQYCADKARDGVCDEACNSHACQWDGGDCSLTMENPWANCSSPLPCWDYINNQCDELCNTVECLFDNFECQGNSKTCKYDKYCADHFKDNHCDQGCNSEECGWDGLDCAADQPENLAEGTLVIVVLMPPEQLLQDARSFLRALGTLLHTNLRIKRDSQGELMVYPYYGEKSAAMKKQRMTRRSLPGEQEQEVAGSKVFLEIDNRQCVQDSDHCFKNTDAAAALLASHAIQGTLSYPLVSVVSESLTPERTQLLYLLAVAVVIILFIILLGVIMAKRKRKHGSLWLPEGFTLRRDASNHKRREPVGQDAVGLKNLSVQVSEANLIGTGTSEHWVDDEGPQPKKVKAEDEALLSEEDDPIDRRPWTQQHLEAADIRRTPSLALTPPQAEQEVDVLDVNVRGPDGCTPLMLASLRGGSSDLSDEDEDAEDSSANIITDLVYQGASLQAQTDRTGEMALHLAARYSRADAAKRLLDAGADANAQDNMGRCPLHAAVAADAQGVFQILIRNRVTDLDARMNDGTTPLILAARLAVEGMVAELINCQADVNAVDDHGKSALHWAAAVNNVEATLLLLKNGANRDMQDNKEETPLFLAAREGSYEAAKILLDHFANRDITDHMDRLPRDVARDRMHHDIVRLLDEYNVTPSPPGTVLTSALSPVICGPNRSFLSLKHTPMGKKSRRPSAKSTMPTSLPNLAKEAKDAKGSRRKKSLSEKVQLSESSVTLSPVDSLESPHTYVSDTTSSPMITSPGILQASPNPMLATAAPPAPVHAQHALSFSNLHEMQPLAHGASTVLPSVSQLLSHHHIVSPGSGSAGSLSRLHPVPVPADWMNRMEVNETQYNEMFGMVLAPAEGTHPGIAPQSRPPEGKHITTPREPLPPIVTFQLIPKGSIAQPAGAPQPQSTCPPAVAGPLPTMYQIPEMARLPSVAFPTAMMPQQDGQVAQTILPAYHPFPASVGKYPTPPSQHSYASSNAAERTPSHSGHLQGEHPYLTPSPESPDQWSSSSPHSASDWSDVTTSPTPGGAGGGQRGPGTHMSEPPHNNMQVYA
Test [6] deals with Pro-neuregulin-1, membrane-bound isoform (Homo sapiens) (UniProt Q02297). Description: small molecules binding neuregulin-1 protein – biochemical, small-molecule microarray, fluorescence 635/667, psychiatric disease protein project, primary screen (AID 1075).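 Also: score combines 667 nm spot fluorescence with signal to noise.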 The conditions noted are these: NRG1 binding, 635 nm fluorescence, higher = more signal.
Test [7] relates to Neuregulin-1 EGF-like domain. Put plainly: small molecules binding NRG1 EGF domain – biochemical, small-molecule microarray, 635 nm fluorescence, primary screen (AID 1081).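 Also: binding of the protein to compounds printed on small-molecule microarray slides.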 The following applies: higher = more signal.
The nature of test [8]: FRG1 expression reporter modulators in myotubes – cell-based, C2C12 myotubes, firefly/Renilla luciferase, luminescence, FRG1 inhibition for FSHD, primary screen (AID 1084). The conditions noted are these: FRG1 promoter luciferase, higher = more signal, called active from +8 up or from −8 down.
A short description of test [9]: small molecules captured by biotinylated probe aFST – biochemical, small-molecule microarray, fluorescence 635/667, stem cell growth factor project, primary screen (AID 1086).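 Also: score merges 667 nm fluorescence with signal-to-noise of each printed compound spot.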 The following applies: higher = more signal.
Test [10] can be described thus: binders of probe aHhip on microarray, primary screen, stem cell growth factor project, biochemical, small-molecule microarray, fluorescence 635/667 (AID 1087).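 Also: score merges spot fluorescence at 667nm with spot signal to noise ratio.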 The following applies: higher = more signal.
The subject of test [11] is PRMT1 (protein arginine N-methyltransferase 1). Put plainly: small molecules binding arginine methyltransferase PRMT1 – biochemical, small-molecule microarray, 635 nm fluorescence, primary screen (AID 1088).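 Also: binding of Prmt1 protein to compounds spotted on small-molecule microarray slides.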 The following applies: higher = more signal.
Test [12] is described as follows: growth effects on S. cerevisiae YJM789 – YJM789 clinical isolate, OD600, 24 h, basal, primary screen (AID 1089).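 Also: growth of clinical yeast isolate S. cerevisiae YJM 789 seeded 1000 cells per well; test concentration not given here.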 The conditions noted are these: higher = more signal, called active from +8 up or from −8 down.
Test [13] can be described thus: S. pombe growth modifiers, basal conditions – strain 972, OD600, 24 h, no modulator, primary screen (AID 1090).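 Also: basal condition with compound alone and no growth modifier present; test concentration not given here.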 The conditions noted are these: S. pombe 972 growth, higher = more signal, called active from +8 up or from −8 down.
A short description of test [14]: budding yeast growth modifiers under rapamycin – strain BY4716, OD600, 96 h, primary screen (AID 1091). Also: test concentration not given here. The following applies: S. cerevisiae BY4716 + rapamycin, higher = more signal, called active from +8 up or from −8 down.
For test [15], the target named is Torsin-1A-interacting protein 2 (Homo sapiens) (UniProt Q8NFQ8). Put plainly: small molecules binding lysate-expressed LULL1 – cell lysate, human LULL1 lysate, 635/667 nm fluorescence, primary screen (AID 1092).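 Also: probe is lysate of COS7 cells overexpressing human LULL1; score merges per-feature 667 nm fluorescence with signal-to-noise.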 The conditions noted are these: small-molecule microarray, hLULL1 lysate binding, 635 nm fluorescence; higher = more signal.
Test [16] can be described thus: optical density change of DRC41 E. coli – strain DRC41, OD650, 24 h, E. coli filamentation project, primary screen (AID 1093).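 Also: MC1000 strain lacking acrAB efflux and sulA so SOS filamentation is blocked; test concentration not given here.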 The following applies: E. coli DRC41 growth, higher = more signal, called active from +8 up or from −8 down.
The nature of test [17]: probe aLefty2 binding to arrayed compounds – biochemical, biotinylated probe, 635/667 nm fluorescence, primary screen (AID 1094).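 Also: score merges spot fluorescence near 667 nm with spot signal-to-noise ratio.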 The following applies: small-molecule microarray, higher = more signal.
The test system of test [18] is Noggin (protein binding on small-molecule microarray). Put plainly: small molecules binding Noggin protein – biochemical, 635/667 nm fluorescence, primary screen (AID 1095).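 Also: score merges 667 nm feature fluorescence with signal to noise over triplicate slides.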 The following applies: 635 nm fluorescence, higher = more signal.
For test [19], the target named is Neurogenic locus notch homolog protein 3 (Homo sapiens) (UniProt Q9UM47). Put plainly: small molecules binding NOTCH3 protein – biochemical, 635/667 nm fluorescence, primary screen (AID 1096). The conditions noted are these: small-molecule microarray, 635 nm fluorescence, higher = more signal.
Neurogenic locus notch homolog protein 3 (Homo sapiens), sequence (Q9UM47 whole entry, looked up): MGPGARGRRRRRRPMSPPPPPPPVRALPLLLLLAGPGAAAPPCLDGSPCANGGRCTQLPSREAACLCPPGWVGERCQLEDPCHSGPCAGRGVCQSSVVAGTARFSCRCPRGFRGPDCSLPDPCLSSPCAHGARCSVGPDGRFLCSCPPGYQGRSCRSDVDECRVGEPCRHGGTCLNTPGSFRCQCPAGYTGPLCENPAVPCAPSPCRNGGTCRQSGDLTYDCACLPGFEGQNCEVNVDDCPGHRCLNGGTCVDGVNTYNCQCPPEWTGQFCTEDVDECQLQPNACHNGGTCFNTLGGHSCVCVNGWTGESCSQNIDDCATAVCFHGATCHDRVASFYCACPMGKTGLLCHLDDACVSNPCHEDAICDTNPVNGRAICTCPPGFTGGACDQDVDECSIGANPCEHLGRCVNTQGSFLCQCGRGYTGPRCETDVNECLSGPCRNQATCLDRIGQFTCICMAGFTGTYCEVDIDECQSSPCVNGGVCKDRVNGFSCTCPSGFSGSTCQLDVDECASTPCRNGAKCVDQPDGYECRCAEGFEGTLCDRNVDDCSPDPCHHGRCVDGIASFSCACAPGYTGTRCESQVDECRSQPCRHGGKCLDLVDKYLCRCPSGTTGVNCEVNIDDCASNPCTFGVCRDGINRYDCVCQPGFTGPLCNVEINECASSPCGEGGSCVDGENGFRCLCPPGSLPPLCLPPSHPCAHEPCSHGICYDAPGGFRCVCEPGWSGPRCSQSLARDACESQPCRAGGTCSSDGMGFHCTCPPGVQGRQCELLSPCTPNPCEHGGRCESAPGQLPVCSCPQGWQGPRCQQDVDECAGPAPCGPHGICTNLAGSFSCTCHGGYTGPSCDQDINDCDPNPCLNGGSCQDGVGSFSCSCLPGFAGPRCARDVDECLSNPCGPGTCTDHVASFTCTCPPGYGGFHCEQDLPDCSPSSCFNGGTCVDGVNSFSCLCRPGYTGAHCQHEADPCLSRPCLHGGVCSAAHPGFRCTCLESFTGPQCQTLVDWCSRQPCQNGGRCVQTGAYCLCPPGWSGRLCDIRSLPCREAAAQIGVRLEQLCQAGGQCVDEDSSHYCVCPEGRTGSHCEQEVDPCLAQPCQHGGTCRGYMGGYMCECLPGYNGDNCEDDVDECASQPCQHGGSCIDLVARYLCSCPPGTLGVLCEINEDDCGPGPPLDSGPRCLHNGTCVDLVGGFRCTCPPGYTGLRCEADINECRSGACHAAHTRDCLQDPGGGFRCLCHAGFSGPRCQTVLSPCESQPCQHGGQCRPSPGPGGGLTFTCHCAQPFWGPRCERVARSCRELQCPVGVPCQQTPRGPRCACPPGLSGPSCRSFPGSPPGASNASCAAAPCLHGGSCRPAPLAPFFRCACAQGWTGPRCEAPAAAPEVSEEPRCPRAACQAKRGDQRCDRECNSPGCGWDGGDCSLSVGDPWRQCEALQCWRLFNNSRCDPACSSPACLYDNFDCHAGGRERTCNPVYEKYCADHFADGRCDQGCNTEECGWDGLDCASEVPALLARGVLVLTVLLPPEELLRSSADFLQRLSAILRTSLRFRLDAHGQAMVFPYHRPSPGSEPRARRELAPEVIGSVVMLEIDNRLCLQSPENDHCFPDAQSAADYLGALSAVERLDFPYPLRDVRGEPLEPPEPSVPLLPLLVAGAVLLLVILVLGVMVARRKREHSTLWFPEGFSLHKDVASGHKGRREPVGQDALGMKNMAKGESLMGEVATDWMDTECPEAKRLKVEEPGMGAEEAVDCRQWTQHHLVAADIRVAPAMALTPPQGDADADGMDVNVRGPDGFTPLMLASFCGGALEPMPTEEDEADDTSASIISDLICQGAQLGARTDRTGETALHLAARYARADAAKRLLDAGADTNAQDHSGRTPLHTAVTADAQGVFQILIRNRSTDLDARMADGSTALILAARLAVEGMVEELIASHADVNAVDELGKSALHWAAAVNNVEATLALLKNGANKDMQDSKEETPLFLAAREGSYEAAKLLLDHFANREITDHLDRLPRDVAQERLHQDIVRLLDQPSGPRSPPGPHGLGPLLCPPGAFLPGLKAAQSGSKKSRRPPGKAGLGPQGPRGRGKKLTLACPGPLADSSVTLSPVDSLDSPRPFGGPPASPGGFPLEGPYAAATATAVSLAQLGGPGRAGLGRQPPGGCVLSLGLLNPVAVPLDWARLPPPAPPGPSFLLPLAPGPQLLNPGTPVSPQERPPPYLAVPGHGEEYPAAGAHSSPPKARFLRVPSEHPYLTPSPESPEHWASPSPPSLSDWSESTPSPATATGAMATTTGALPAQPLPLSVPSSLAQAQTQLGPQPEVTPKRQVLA
Test [20] in a line: probe aEGFR binding to arrayed compounds – biochemical, biotinylated probe, 635/667 nm fluorescence, primary screen (AID 1097).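 Also: probe is a biotinylated anti-EGFR antibody binding compounds printed on slides; score combines fluorescence near 667 nm and signal to noise of each spot.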 The conditions noted are these: small-molecule microarray, higher = more signal.

Calls of active or inactive are those of the source.

As to `Cc1ccc(S[C@]2(C(=O)NCCN3CCOCC3)CC(=O)N(Cc3cc(C(F)(F)F)cc(C(F)(F)F)c3)[C@@H]2c2ccc(CO)cc2I)cc1`, the composite z-score in test [1] was 0.428; in test [2], -0.542; in test [3], -0.131; in test [4] it was -0.44; in test [5], -0.297; in test [6], 1.98. The composite z-score in test [7] was 0.0049; in test [9] it was 0.0607; in [10], 0.0333; in [11] it was 0.95; in [15] it was 0.509; in test [17] it was -0.183. The composite z-score was -1.06 in test [18], -0.122 in test [19] and -0.0828 in test [20]. The z-score was 0.679 (inactive) in [8]; -3.19 (inactive) in test [12]; -4.73 (inactive) in test [13]; 14.2 (active) in [14]; -1.52 (inactive) in test [16].

As to `[N-]=[N+]=NCc1ccccc1[C@H]1OC(c2ccc(OCCCO)cc2)=N[C@@]1(CCS(=O)(=O)c1ccccc1)C(=O)N1CCOCC1`, the composite z-score in test [1] worked out at 0.476; in test [2] it was 0.525; in test [3] it was 0.221; in test [4], 1.03; in [5] it was 1.63; in [6], 2.18. For the same compound, the composite z-score in test [7] was 1.16; in test [9], 1.86; in [10], -0.0391; in test [11], 1.27; in test [15], 3.65; in test [17], 0.663. In addition, the composite z-score in test [18] was determined as 0.346; in [19], 1.1; in [20], 0.302. Moreover, the z-score in test [8] is 0.51 (inactive); in test [12], 0.0373 (inactive); in test [13], 0.553 (inactive); in [14], 2.23 (inactive); in [16], 0.151 (inactive).

For `CC(=O)NCCCC[C@@H]1NC(=O)[C@@H]2C[C@H](C(=O)NCCCCN(C)C)[C@H](c3ccc(O)cc3)N2C1=O`, the composite z-score was 0.641 in test [1]; -0.241 in test [2]; -0.168 in test [3]; -0.971 in [4]; -1.09 in test [5]; -0.463 in test [6]. Besides, the composite z-score in test [7] was 0.939; in [9], -0.0292; in test [10], 0.0373; in test [11] it was -0.0942; in [15], 1.65; in test [17], -0.0906. Also, the composite z-score in test [18] is -0.126; in test [19], -0.322; in test [20] it was -0.109. The z-score is -0.816 (inactive) in test [8]; -0.442 (inactive) in test [12]; 0.169 (inactive) in [13]; -0.687 (inactive) in [14]; 1.14 (inactive) in [16].

As for `CC(C)C(=C=CC[C@H](O)c1cccc(OCCO)c1)C[C@H](O)COCc1ccccc1`, the composite z-score in test [1] is -0.222; in test [2] it was 0.0852; in [3] it was -0.095; in [4], 0.659; in [5], -0.139; in test [6] it was 1.67. For the same compound, the composite z-score in [7] was 1.13; in test [9], -0.22; in test [10], -0.0994; in test [11], 0.975; in test [15] it was 1.92; in [17] it was -0.0616. The composite z-score in test [18] was 0.551; in test [19] it was -0.243; in [20], -0.081. The z-score in test [8] is 0.724 (inactive); in [12], -0.0398 (inactive); in [13] it was 0.299 (inactive); in test [14], -0.623 (inactive); in test [16], 0.299 (inactive).

On to `COC(=O)[C@@]1(Cc2ccccc2)[C@H]2c3cc(C(=O)N(C)C)n(Cc4cc(C)n(C)n4)c3C[C@H]2CN1C(=O)c1ccccc1`, for which the composite z-score in [1] is 0.512; in test [2], 0.403; in test [3], -0.221; in test [4], -0.0117; in test [5], 1.69; in test [6], 1.51. Moreover, the composite z-score in [7] was 1.27; in test [9], 1.51; in test [10] it was 0.628; in [11] it was 0.0423; in test [15] it was 3.96; in test [17], 0.0382. Also, the composite z-score in test [18] was -0.127; in test [19], 0.809; in test [20] it was 0.238. Also, the z-score in test [8] was 0.0005 (inactive); in test [12], -0.571 (inactive); in [13] it was -0.528 (inactive); in test [14], -0.649 (inactive); in test [16] it was -0.564 (inactive).
